# ± gives the standard deviation.
# System: MILI (PIWIL2) piRISC loaded with piRNA #1 (26 nt)
# Experiment: pre-steady-state target cleavage rate (min^-1); guide: piRNA #1 5'p-UGAGGUAGUAGGUUGUAUAGUAUCCA; MIWI and MILI are mouse PIWI proteins and EfPiwi is from a freshwater sponge; tags in brackets are library labels; higher = faster piRNA-guided slicing of the target
# Conditions: auxiliary factor: 500 nM mouse GTSF1
# Summary of the method: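 Active affinity-purified piRISC (1 nM) loaded with one synthetic guide was mixed with a transcribed, DNA-blocked target RNA library (0.1 nM), with or without 500 nM GTSF1 partner protein, in HEPES–potassium acetate buffer at 33 °C for 0–8 or 0–960 min. Uncleaved targets were sequenced, normalised to depth and to weakly complementary targets, and pooled across three trials, with k3 capped at 0.0001 min^-1. The pre-steady-state cleavage rate was determined with a burst-and-steady-state fit.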
row,Sequence,pre-steady-state target cleavage rate
1,GGAGACGCUACUAUACAACCUACUACCUCA,0.228 ± 0.019
2,GGAGACCAUACUUUACAACCUACUUCCUCA,0.0695 ± 0.018
3,GGAGACCUAACUAUACAACCUACUACCUACA,0.165 ± 0.023
4,GGAGUCGAUACUAUACAACCUACUACCUGA,0.0703 ± 0.011
5,GGAGACCUAAUUAUACAACCUACUACCUCA,0.0979 ± 0.011
6,GGAGACCAUACUAUACAACGUACUACCUCA,0.0191 ± 0.0046
7,GGAGACCAUACUAUUACAACCUACUACCUCA,0.161 ± 0.013
8,GGAGACGAUUCUAUAGAACCUACUACCUCA,0.172 ± 0.012
9,GGAGACGAAACUAUACAACCUACUUCCUCA,0.0627 ± 0.022
10,GGAGACGUUACUAUACAACCUACUACCUGA,0.102 ± 0.016
11,GGAGAGGAUACAAUACAACCUACUUCCUCA,0.0281 ± 0.0083
12,GGAGACGAUACUCUACAACCUACUACCUCA,0.176 ± 0.012
13,GGAGAGGAUACAAUACAACCUACUACCUCA,0.172 ± 0.012
14,GGAGUGGAUACAAUACAACCAACUACCUCA,0.00919 ± 0.0019
15,GGAGACGAUACUAUACAACCUACUUCCACA,0.0194 ± 0.0082
16,GGAGACGAUACUAUACAAGCUACUACGUCA,0.205 ± 0.032
17,GGAGACGAUACUAUACAAGCUACUACCACA,0.311 ± 0.016
18,GGAGACCUUACUUUACAACCUAGUACCUCA,0.047 ± 0.011
19,GGAGACGAUACUUUACAACCUAGUACCUCA,0.0601 ± 0.017
20,GGAGACCAUACUAUACAACCUACUACCGCA,0.203 ± 0.025

row,Sequence,pre-steady-state target cleavage rate
1,GGAGUGGAUACUAUACAACGUACUACCUCA,0.0277 ± 0.0034
2,GGAGAGGAUACUAUACAACCUACUACCCCA,0.119 ± 0.02
3,GGAGAGGUUACUAUACUACCUACUACCUCA,0.151 ± 0.011
4,GGAGACGAUACUAUACAACCAAGUACCUCA,0.00441 ± 0.0027
5,GGAGACCUAACUUUACAACCUACUACCUCA,0.109 ± 0.025
6,GGAGACCUAUCUAAUACAACCUACUACCUCA,0.0342 ± 0.0069
7,GGAGACCUUACUAUACAUCCUAGUACCUCA,0.0856 ± 0.018
8,GGAGACCUUACUAUACAACCUACUACGAGA,0.0846 ± 0.02
9,GGAGACGAUACUAUACAAGCUACUUCCUCA,0.167 ± 0.016
10,GGAGACGAUACAAUACAACCUACUACCUGA,0.116 ± 0.015
11,GGAGACCUAUGAAUACAACCUACUACCUCU [g2:g18:cont:t1U],0.0139 ± 0.0044
12,GGAGUGGAUAGUUUACAACCUACUACCUCA,0.11 ± 0.0082
13,GGAGACCUUACUAUACGACCUACUACCUCA,0.0683 ± 0.0088
14,GGAGAGGAUUACUAUACAACCUACUACCUCA,0.132 ± 0.0095
15,GGAGACCAUACUAUUCAACGUACUACCUCA,0.019 ± 0.0049
16,GGAGACCAUACUACACAACCUACUACCUCA,0.215 ± 0.018
17,GGAGACCUAAAUAUACAACCUACUACCUCA,0.0318 ± 0.0077
18,GGAGACCUAUGUAUACAACCUACUACUCUCA,0.117 ± 0.013
19,GGAGACGAUACAAUACAACCUACUACCACA,0.204 ± 0.019
20,GGAGAGGAUACUAUACUAGCUACUACCUCA,0.113 ± 0.011
